For orientation: inhibition means the percentage by which the read-out fell short of the control.

A number with no mark means an inactive call. The rule behind the calls is not given here.

This passage reports inhibition results from PubChem BioAssay.

The target in this test is Pantothenate synthetase (Mycobacterium tuberculosis (strain ATCC 25618 / H37Rv)) (UniProt P9WIL5). In words: Recombinant Mtb pantothenate synthetase (PanC) inhibitors, coupled enzyme, confirmatory (AID 375).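 Note: 0% = full reaction with vehicle and 100% = no enzyme background.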 As to conditions: coupled enzyme assay; at 10 µM, active compounds read high.
Pantothenate synthetase (Mycobacterium tuberculosis (strain ATCC 25618 / H37Rv)), sequence (P9WIL5 whole entry, looked up): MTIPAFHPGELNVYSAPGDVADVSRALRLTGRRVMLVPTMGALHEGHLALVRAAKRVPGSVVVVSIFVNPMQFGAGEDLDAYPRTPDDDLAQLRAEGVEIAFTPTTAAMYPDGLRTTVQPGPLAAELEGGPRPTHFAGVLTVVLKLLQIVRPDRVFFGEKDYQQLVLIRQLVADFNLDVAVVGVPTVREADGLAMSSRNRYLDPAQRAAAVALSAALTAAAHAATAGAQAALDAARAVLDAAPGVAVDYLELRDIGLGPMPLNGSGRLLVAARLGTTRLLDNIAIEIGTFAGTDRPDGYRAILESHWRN
Take `CCOC(=O)c1sc(Nc2nc3c(OC)cccc3s2)nc1C`: the inhibition was 1%. In the case of `Cc1ccc(Cl)cc1N1CCN(C(=O)c2cn(C)c(=O)c3c2c2ccccc2n3C)CC1` it was 3%; in that of `COc1ccc(NS(=O)(=O)c2ccc(NC(C)=O)cc2)cc1OC`, 0%; in that of `O=C(NCC1CCCO1)c1ccccc1-c1nc(-c2ccc(Cl)cc2)no1` (stereo not given), 1%. In the case of `O=c1c2nnn(Cc3ccc(Cl)cc3)c2ncn1Cc1ccc(F)cc1` it was 0%; in that of `COC(=O)C(C)Sc1nc2c(c(=O)n(C)c(=O)n2C)n1Cc1cccc(C)c1` (stereo not given), 2%. Regarding `O=S(=O)(NCCc1ccncc1)c1cc(Br)ccc1F`, the inhibition was 0%. The same measure for `Nc1nc(N)nc(-c2ccccc2)n1`: 0%. In the case of `O=C(NCN1CCCCC1)c1cccnc1` it was 0%; in that of `O=C(O)c1cccc(NC(=O)C2C3C=CC(C3)C2C(=O)OCC(F)(F)C(F)F)c1` (stereo not given), 5%; in that of `CCOC(=O)c1nnn(-c2nonc2N)c1CN1CCc2ccccc2C1`, 2%.

`CCn1c(SC)nc2c(c1=O)SC(C)C2` (stereo not given): the inhibition is 0%. The same measure for `CSc1cccc(NC(=O)C2CCN(S(=O)(=O)c3ccc(F)cc3)CC2)c1`: 0%. For the compound `O=C(O)C1CCCN1S(=O)(=O)c1ccc2ccccc2c1` (stereo not given), the inhibition is 3%. The same measure for `Cc1ccc(-c2cc(C(F)(F)F)n3nc(C(=O)N4CCCC4)cc3n2)cc1`: 5%. In the case of `O=C(NC1CCCCC1)C1CC(O)CN1C(=O)OCc1ccccc1` (stereo not given) it was 0%. The same measure for `COCCCNC(=O)c1ccc2c(c1)OCO2`: 1%; for `COCCNS(=O)(=O)c1cc(F)ccc1OC`: 0%; for `CCCNc1nc(N2CCOCC2)nc(N2CCOCC2)n1`: 0%. With `CC(C)(C)n1nc2c(c1NC(=O)COc1ccc(Cl)cc1)CSC2`, the inhibition is 0%. In the case of `O=C(CSc1nnc(-c2c[nH]c3ccccc23)o1)N(Cc1ccccc1)c1ccc(F)cc1` it was 0%; in that of `O=C(O)c1cnn2c1NC(c1ccc(F)cc1)CC2C(F)(F)F` (stereo not given), 2%.

Regarding `COc1ccc(S(=O)(=O)N2CCCC(C(=O)N3CCCCCC3)C2)cc1` (stereo not given), the inhibition was 6%. In the case of `CN(C)CCCC1(c2ccc(F)cc2)OCc2cc(C#N)ccc21` (stereo not given) it was 0%. In the case of `COc1cccc(-n2nc(C(=O)Nc3ccc4c(c3)OCO4)c3ccccc3c2=O)c1` it was 0%; in that of `CCOc1ccccc1NC(=O)CCN1CCN(S(=O)(=O)c2ccc(Br)cc2)CC1`, 0%. With `CCOC(=O)Cn1c(N2CCOCC2)nc2c1c(=O)[nH]c(=O)n2C`, the inhibition was 5%. Consider `Cn1c(=O)c2c(ncn2CC(=O)OCC(=O)NC2CCCc3ccccc32)n(C)c1=O` (stereo not given), for which the inhibition is 3%. In the case of `CC(C)Cc1cc(C(=O)Nc2c(F)cc(F)cc2Br)no1` it was 0%. In the case of `Cc1nnc(SCC(=O)Nc2nccs2)s1` it was 0%. The same measure for `CCOC(=O)N1CCN(c2c(N3CCN(c4ccccn4)CC3)c(=O)c2=O)CC1`: 0%. Turning to `N#Cc1cnc(SCCc2ccccc2)nc1N`, the inhibition was 0%.

For `C/C(=N\O)C(=O)NCc1ccccn1`, the inhibition was 4%. The same measure for `CC(C)OC(=O)CSc1nnc(-c2ccc(O)cc2)n1Cc1ccccc1`: 0%. The same measure for `CCOC(=O)N1CCN(Cc2ccccc2F)CC1`: 19%.

For the compound `CCOC(=O)c1c(C)oc2ccc(OCC(N)=O)cc12`, the inhibition was 0%. `Cc1cc(=O)oc2cc(OCC#N)ccc12`: the inhibition is 0%.

In the case of `COc1cccc(NC(=O)c2nnn(Cc3ccc(Br)cc3F)c2N)c1`, the inhibition is 7%. On to `CCOC(=O)Cn1nc(-c2ccc(Cl)cc2)cc1N`, for which the inhibition was 0%.

Turning to `Cn1cc(C(=O)NC2CCCCCCC2)c(=O)c2cc(S(=O)(=O)N3CCCC3)ccc21`, the inhibition is 0%.
